The whole screen tested about 5,500 compounds, of which about 2,000 (36%) were called active. Roughly 18% stayed inconclusive and do not appear here. Rule as the data show it: active = normalized growth mostly below about 0.91 (no sharp cut-off); inconclusive = no clear call, values can overlap the other calls; inactive = mostly above about 0.92. Some of the results follow.
Experiment: chemical genetic growth profiling, strain panel (AID 1159580);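 also: tested at 20 µM; growth read once vehicle control cultures reached saturation at 30 °C; 1 = growth at the plate median or of vehicle wells; lower values mean less growth of the strain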
Settings: growth OD

Measured: normalized growth

O=c1cc(-c2ccc(O)cc2)oc2cc(O[C@@H]3O[C@H](CO)[C@@H](O)[C@H](O)[C@H]3O[C@@H]3OC[C@](O)(CO)[C@H]3O)cc(O)c12
inactive: S. cerevisiae deletion strains, locus YJR075W, strain HOC1, stronger effect = lower value 1.04 | S. cerevisiae deletion strains, locus YKL009W, strain mrt4, stronger effect = lower value 0.986 | S. cerevisiae deletion strains, locus YKL068W, stronger effect = lower value 0.991 | S. cerevisiae deletion strains, locus YKL085W, strain MDH1 (second series), stronger effect = lower value 0.999 | S. cerevisiae deletion strains, locus YKL085W, strain MDH1, stronger effect = lower value 0.999 | S. cerevisiae deletion strains, locus YKL160W, strain elf1, stronger effect = lower value 1.01 | S. cerevisiae deletion strains, locus YKL190W, strain CNB1, stronger effect = lower value 0.994 | S. cerevisiae deletion strains, locus YKR001C, strain vps1, stronger effect = lower value 0.987 | S. cerevisiae deletion strains, locus YKR026C, strain gcn3, stronger effect = lower value 0.991 | S. cerevisiae deletion strains, locus YKR091W, strain srl3, stronger effect = lower value 1.01 | S. cerevisiae deletion strains, locus YLL001W, strain dnm1, stronger effect = lower value 0.993 | S. cerevisiae deletion strains, locus YLL026W, stronger effect = lower value 0.995 | S. cerevisiae deletion strains, locus YLL041C, strain sdh2, stronger effect = lower value 1 | S. cerevisiae deletion strains, locus YLR027C, strain aat2, stronger effect = lower value 1.01 | S. cerevisiae deletion strains, locus YLR039C, strain RIC1, stronger effect = lower value 1.11 | S. cerevisiae deletion strains, locus YLR058C, strain SHM2, stronger effect = lower value 1.02 | S. cerevisiae deletion strains, locus YLR102C, strain apc9, stronger effect = lower value 0.989 | S. cerevisiae deletion strains, locus YLR113W, strain HOG1, stronger effect = lower value 1.03 | S. cerevisiae deletion strains, locus YLR221C, strain rsa3, stronger effect = lower value 1.01 | S. cerevisiae deletion strains, locus YLR258W, strain gsy2, stronger effect = lower value 0.997 | S. cerevisiae deletion strains, locus YLR262C, strain YPT6 (second series), stronger effect = lower value 0.999 | S. cerevisiae deletion strains, locus YLR262C, strain YPT6, stronger effect = lower value 1.16 | S. cerevisiae deletion strains, locus YLR268W, strain sec22, stronger effect = lower value 0.983 | S. cerevisiae deletion strains, locus YLR320W, strain mms22, stronger effect = lower value 1.02 | S. cerevisiae deletion strains, locus YLR330W, strain CHS5, stronger effect = lower value 1.04 | S. cerevisiae deletion strains, locus YLR342W, strain FKS1 (second series), stronger effect = lower value 0.994 | S. cerevisiae deletion strains, locus YLR342W, strain FKS1, stronger effect = lower value 1.01 | S. cerevisiae deletion strains, locus YLR357W, strain rsc2, stronger effect = lower value 0.979 | S. cerevisiae deletion strains, locus YLR370C, strain arc18, stronger effect = lower value 1 | S. cerevisiae deletion strains, locus YLR371W, strain rom2, stronger effect = lower value 0.985 | S. cerevisiae deletion strains, locus YLR384C, strain iki3, stronger effect = lower value 0.999 | S. cerevisiae deletion strains, locus YLR418C, strain cdc73, stronger effect = lower value 1.06 | S. cerevisiae deletion strains, locus YML016C, strain PPZ1, stronger effect = lower value 1.01 | S. cerevisiae deletion strains, locus YML032C, strain rad52, stronger effect = lower value 1 | S. cerevisiae deletion strains, locus YML120C, strain ndi1, stronger effect = lower value 1.02 | S. cerevisiae deletion strains, locus YML124C, strain tub3, stronger effect = lower value 0.991 | S. cerevisiae deletion strains, locus YMR058W, strain fet3, stronger effect = lower value 1.01 | S. cerevisiae deletion strains, locus YMR078C, strain ctf18, stronger effect = lower value 0.963 | S. cerevisiae deletion strains, locus YMR125W, strain sto1, stronger effect = lower value 0.992 | S. cerevisiae deletion strains, locus YMR129W, stronger effect = lower value 1.01 | S. cerevisiae deletion strains, locus YMR205C, strain PFK2, stronger effect = lower value 1.01 | S. cerevisiae deletion strains, locus YMR223W, strain ubp8, stronger effect = lower value 1.02 | S. cerevisiae deletion strains, locus YMR231W, strain pep5, stronger effect = lower value 0.997 | S. cerevisiae deletion strains, locus YMR263W, strain SAP30, stronger effect = lower value 1.02 | S. cerevisiae deletion strains, locus YMR307W, strain GAS1, stronger effect = lower value 1.04 | S. cerevisiae deletion strains, locus YNL067W, strain RPL9B, stronger effect = lower value 1.02 | S. cerevisiae deletion strains, locus YNL071W, strain lat1, stronger effect = lower value 1.02 | S. cerevisiae deletion strains, locus YNL153C, strain GIM3, stronger effect = lower value 1 | S. cerevisiae deletion strains, locus YNL183C, strain NPR1, stronger effect = lower value 0.979 | S. cerevisiae deletion strains, locus YNL209W, strain ssb2, stronger effect = lower value 1.01 | S. cerevisiae deletion strains, locus YNL233W, strain BNI4, stronger effect = lower value 1.02 | S. cerevisiae deletion strains, locus YNL248C, strain rpa49, stronger effect = lower value 1 | S. cerevisiae deletion strains, locus YNL250W, strain rad50, stronger effect = lower value 1 | S. cerevisiae deletion strains, locus YNL271C, strain bni1, stronger effect = lower value 1.01 | S. cerevisiae deletion strains, locus YNL298W, strain CLA4, stronger effect = lower value 0.994 | S. cerevisiae deletion strains, locus YNL307C, strain MCK1, stronger effect = lower value 0.977 | S. cerevisiae deletion strains, locus YNL322C, strain KRE1 (second series), stronger effect = lower value 0.994 | S. cerevisiae deletion strains, locus YNL322C, strain KRE1, stronger effect = lower value 1.01 | S. cerevisiae deletion strains, locus YNR049C, strain mso1, stronger effect = lower value 0.998 | S. cerevisiae deletion strains, locus YNR052C, strain pop2, stronger effect = lower value 1 | S. cerevisiae deletion strains, locus YOL012C, strain htz1 0.956 | S. cerevisiae deletion strains, locus YOL147C, strain pex11, stronger effect = lower value 0.996 | S. cerevisiae deletion strains, locus YOR001W, strain rrp6, stronger effect = lower value 1.01 | S. cerevisiae deletion strains, locus YOR061W, strain CKA2, stronger effect = lower value 1.02 | S. cerevisiae deletion strains, locus YOR069W, strain VPS5, stronger effect = lower value 1 | S. cerevisiae deletion strains, locus YOR070C, strain gyp1, stronger effect = lower value 1 | S. cerevisiae deletion strains, locus YOR080W, strain dia2, stronger effect = lower value 1 | S. cerevisiae deletion strains, locus YOR083W, strain WHI5, stronger effect = lower value 1.02 | S. cerevisiae deletion strains, locus YOR106W, strain vam3, stronger effect = lower value 1.02 | S. cerevisiae deletion strains, locus YOR136W, strain idh2, stronger effect = lower value 0.974 | S. cerevisiae deletion strains, locus YOR144C, strain elg1, stronger effect = lower value 0.989 | S. cerevisiae deletion strains, locus YOR184W, strain ser1, stronger effect = lower value 1.04 | S. cerevisiae deletion strains, locus YOR231W, strain MKK1, stronger effect = lower value 1.07 | S. cerevisiae deletion strains, locus YOR265W, strain rbl2, stronger effect = lower value 1.01 | S. cerevisiae deletion strains, locus YOR270C, strain vph1, stronger effect = lower value 1.02 | S. cerevisiae deletion strains, locus YOR290C, strain snf2, stronger effect = lower value 0.998 | S. cerevisiae deletion strains, locus YOR316C, strain cot1, stronger effect = lower value 0.992 | S. cerevisiae deletion strains, locus YPL051W, strain arl3, stronger effect = lower value 1 | S. cerevisiae deletion strains, locus YPL055C, strain LGE1, stronger effect = lower value 1.04 | S. cerevisiae deletion strains, locus YPL078C, strain atp4, stronger effect = lower value 0.999 | S. cerevisiae deletion strains, locus YPL106C, strain sse1, stronger effect = lower value 0.997 | S. cerevisiae deletion strains, locus YPL240C, strain hsp82, stronger effect = lower value 1 | S. cerevisiae deletion strains, locus YPL241C, strain CIN2, stronger effect = lower value 1.01 | S. cerevisiae deletion strains, locus YPL256C, strain CLN2, stronger effect = lower value 0.995 | S. cerevisiae deletion strains, locus YPR119W, strain clb2, stronger effect = lower value 0.984 | S. cerevisiae deletion strains, locus YPR141C, strain kar3, stronger effect = lower value 0.999 | S. cerevisiae deletion strains, locus YPR163C, strain tif3, stronger effect = lower value 0.979 | S. cerevisiae deletion strains, locus YPR167C, strain met16, stronger effect = lower value 0.981 | S. cerevisiae deletion strains, strain wtn01, stronger effect = lower value 0.99 | S. cerevisiae strains, strain wild type, stronger effect = lower value 1.01

— PubChem BioAssay AID1159580 (chemical genetic matrix, 2015)
